Test results as given in article PMC12136788.
Where a chain is given by its changes, count along the chain named. In all, about 24,000 sequences were measured (“enrichment r”: median about 0.99, highest 2% from about 3.7 on). These entries were drawn from the full list.

T1: UNK ZnF1-3 (human, UniProt Q9C0B0 31-174)
T1 sequence: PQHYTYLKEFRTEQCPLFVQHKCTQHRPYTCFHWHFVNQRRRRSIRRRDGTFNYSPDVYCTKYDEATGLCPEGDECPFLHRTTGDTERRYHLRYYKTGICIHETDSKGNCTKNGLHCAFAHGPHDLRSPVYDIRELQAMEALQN

B1: chr9:74905015:74905016:+_ENSMUSG00000007656_ENSMUST00000169492|mus_hu|FALSE|FALSE (ssRNA)
RNA: GGGAGUUCUACAGUCCGACGAUCUGUGUUUGAAAUAUGUGACCUUUCUUCUAACUUGUGGUCUUAAACUUCUGUUUUACAAAAUCCAAAAGGUAAAUACAGAAGAAAUCAAUACAAUAGAGAUUAUAUUAAAUAAGAGUAACACAACAGAGGAUUGAGCAUCA
B2: chr22:32879901:32879902:+_ENSG00000100225_ENST00000397426|hu_mus|hu_hu_hu_mus_False|8_18 (ssRNA)
RNA: GGGAGUUCUACAGUCCGACGAUCCUCUUCCAUACUCAUGGCAUCCUGAAUUGACUCAGCUUCAACAUUUUGACUAGGCCCUUCCAUACUGUCAUCAGUCCAGGCAUCAAAUGGGGUUGCCUGUCCUUGGAAUGAAUCAGUCCCCAACAGAGGAUUGAGCAUCA
B3: chr6:50805741:50805742:+_ENSG00000008196_ENST00000393655|hu_hu|FALSE|FALSE (ssRNA)
RNA: GGGAGUUCUACAGUCCGACGAUCCAGGGAGGUGAGUAACGUGACAUUUGCUGCUUUGCGCCUGCCCGCGGGUAAAUUCAAACCGAUUUUUUCUAGCCUUUCUCGCAAAGAUCUCCCCCCAUUUUUCGAUUUGGCUCUUCUGAGCAACAGAGGAUUGAGCAUCA
B4: chr7:99593380:99593381:+_ENSMUSG00000052572_ENSMUST00000098308|mus_hu|FALSE|FALSE (ssRNA)
RNA: GGGAGUUCUACAGUCCGACGAUCGGUGAGGAGGCUCUCAUCUCAUCUCUUGGGCAGAAAGCCCGUCAGAGGUUCAUCCCUACACCUGGCACUUUGAGCAAACCAAAGCCUUCCUUCAUACUGCAAUGUCUUUUCUGUCCCACCCAACAGAGGAUUGAGCAUCA
B5: 73047273_73096420_338_5pUTR_ENSG00000163605_ENST00000295862|human|control|control (ssRNA)
RNA: GGGAGUUCUACAGUCCGACGAUCGGCUCAGGAGCUGAAGUUCUGAAAUCAUCCAUCACUUUCUCCAGUUUGAAAAUAAAAUAGCCUUUAAAUUGGGACCACUGAAUCAUUGUUUCUCCAGUCUUGGCUACAUGACAAAGAAACCAACAGAGGAUUGAGCAUCA
B6: chr3:179287964:179287965:+_ENSG00000136518_ENST00000429709|hu_hu|hu_hu_hu_mus_True|28_38 (ssRNA)
RNA: GGGAGUUCUACAGUCCGACGAUCCUUGAGUGGUGAGAUGGCCUCCAUGUUCUCCCUGGGCACGCGGAGGGCAUUGGUGUCUAUGUAGUAGGUGGGCCCGCCUUGUUUGCCUUUAUCACCAUCAAUCUCCAUCAUUGUACUUCCCAACAGAGGAUUGAGCAUCA
B7: chr9:35286173:35286174:+_ENSMUSG00000038119_ENSMUST00000042842|mus_hu|FALSE|FALSE (ssRNA)
RNA: GGGAGUUCUACAGUCCGACGAUCAGUGUUAUUGUUACUUGAUGGAAUGUACGUCCACUUUAGCAUGAUCUGAGUAUCGCUGACAGCCUCUGUGUAUGCAAUGUGAGGUCCAGUUAUUGGACGGCUGGAAAAGCGAUUGGGGAACAACAGAGGAUUGAGCAUCA
B8: chr1:39494564:39494565:+_ENSG00000168653_ENST00000372967|hu_hu|hu_hu_hu_mus_True|28_68 (ssRNA)
RNA: GGGAGUUCUACAGUCCGACGAUCAUGCAUUCGCCUCAUCGUUUUGUACCGAAGCAAGCACUCUUCGAAAUCAUCAUACUCUAUCUUGCACUCCUUUUUCGCCCGGGUAUAACCGAUCCCGUGUGCACACUCUAUCCACUCUUUCAACAGAGGAUUGAGCAUCA
B9: 3369786_3369906_1343_3pUTR_ENSMUSG00000025899_ENSMUST00000053407|mouse|control|control (ssRNA)
RNA: GGGAGUUCUACAGUCCGACGAUCAGUCCUUGUUGAUGCCAAGGUAUUUUCCAUUUCCACAUCCGAUAUCUGCCACUAUGGAACCACUUGGCAAAGCUUUCAGGAACUCUACUAUGCGUGGCCAUGGGCUAUGUCUUGUGCUGCCAACAGAGGAUUGAGCAUCA
B10: chr7:141450121:141450122:+_ENSG00000106028_ENST00000265304|hu_mus|hu_hu_hu_mus_True|68_88 (ssRNA)
RNA: GGGAGUUCUACAGUCCGACGAUCUCAUCCGUUCUAUGCCUUUUCUUUCGUCUGGUCACUCAGAAAUAUAAUAUUAUCAGCUAUGAUUGUUGUUGCUUGCCGCCUCACAUUGUUUUUAUCCAUGUACUCGCCAUAGUCCACUUUCAACAGAGGAUUGAGCAUCA
B11: 139369022_139369142_3059_CDS_ENSG00000148396_ENST00000313050|human|control|control (ssRNA)
RNA: GGGAGUUCUACAGUCCGACGAUCGUCAGAAUGGGACGGGUUGUACACGUUUACAGGAUUUUCCAAAGUCCUGCUUAAGGUAAAGUCUAGGGCUCCGUAAGUGUCUUCCUGAUGACUGGAAUGGUUUGCCUUAUUACCAUCAGGCAACAGAGGAUUGAGCAUCA
B12: chr1:109605286:109605287:-_ENSG00000197780_ENST00000461096|hu_mus|hu_hu_hu_mus_True|8_108 (ssRNA)
RNA: GGGAGUUCUACAGUCCGACGAUCAAGAACAAUAACAACAUUCAGUAACCUCUUUAAAUGCAAUUAUCCUUAUUAUAAGCUAAGCAGAAUAAUAAUUUAAUACCGUAAGUGAACUACACACAAAGCCGUGUAUUCAGAAAUGGUCAACAGAGGAUUGAGCAUCA
B13: 25140584_25140782_2291_CDS_ENSMUSG00000026965_ENSMUST00000028341|mouse|control|control (ssRNA)
RNA: GGGAGUUCUACAGUCCGACGAUCUGCCCAGAAGAGCAGUAGCUCCUCUUCCUUCUGGUCAGCCUGGGAGGCCAUGCCUGAGUCACUCUCAUCAUCACUGUCAAUCAGCACCAUGUUGUCCCUAUCCUGAGGCCGCUCUUCCUCCAACAGAGGAUUGAGCAUCA
B14: chr15:23003119:23003120:+_ENSG00000068793_ENST00000560848|hu_mus|FALSE|FALSE (ssRNA)
RNA: GGGAGUUCUACAGUCCGACGAUCUUAUAAAGUUAAGCUUUCAGAUCAAAAGUAGGUUCAGACAUAAUGGAAAAUAGCCCCUAAAAAUUUCAAUAUAGUUUACAUAAAGACAAACAUGCCAUCAGUUACUGGGAUGCUGUGAGCCAACAGAGGAUUGAGCAUCA
B15: chr11:60965468:60965469:-_ENSMUSG00000042506_ENSMUST00000041683|mus_mus|motif|central (ssRNA)
RNA: GGGAGUUCUACAGUCCGACGAUCCUAACCACAGUACAAUCAUUGGAUUUUUUUUCCCUCACGAUUUUUUAUUUCAAAGCGGUAAUAAAUGAAACAAACCACUUGUCAAAAAGAACAAUGAUUUUACACAAGGAAAAGCAUACACAACAGAGGAUUGAGCAUCA
B16: chr17:87833181:87833182:-_ENSMUSG00000036438_ENSMUST00000040440|perfect_dup|motif|central (ssRNA)
RNA: GGGAGUUCUACAGUCCGACGAUCCGGGCUUAGAUAUAGCCAGAGUAAGCCACAUGCAACAUGUUACUUCAUCAAUUUUCGGAAAUAAGGUUUAAGGACAAUGACAGUAAGAUAAGGGAAGAAAACAUGGAGGAAUGAAGUCCUCAACAGAGGAUUGAGCAUCA
B17: chr18:52893488:52893489:-_ENSG00000196628_ENST00000354452|hu_hu|hu_hu_hu_mus_True|8_18 (ssRNA)
RNA: GGGAGUUCUACAGUCCGACGAUCUAUUUAGACCAUUUCCGCGGAGUUAUGGCAUUUACUCAGUGCUGAUAGGUGGAAAAACUACUUCAACAGGGAUUUUUUUUUUCCUUAAUACAUGCCAAGAAUUGUGUGGCUGUAAAACAGCAACAGAGGAUUGAGCAUCA
B18: 137534387_137536831_709_CDS_ENSG00000094880_ENST00000394886|human|control|control (ssRNA)
RNA: GGGAGUUCUACAGUCCGACGAUCCUCCUCUAUCAACUGCAACUCUGUGUAUAUAUGAGCCAGAAAAAACUCUUUCAUCCAGGUGUCUGGCAAAGACAGGAACUUCAGCAUCUCUUUGUCUGUGAUCAGGUUACAGAGUUCUAACAACAGAGGAUUGAGCAUCA
B19: chr16:94651144:94651145:+_ENSMUSG00000040785_ENSMUST00000117648|mus_hu|mus_mus_mus_hu_True|68_108 (ssRNA)
RNA: GGGAGUUCUACAGUCCGACGAUCAUUCUCUUGGAUCAAGUGGCGAAUAACAUAGUCCACUGCUUCAUGGACAAAAUUUCUGCUAGAAAAACAGGUUGUAUAGUCUUCUGUGCUCAAAACUUUCCAAGAAAGCAAUUCUUUGAGCAACAGAGGAUUGAGCAUCA
B20: chr14:89307221:89307222:+_ENSG00000165533_ENST00000346301|hu_mus|hu_hu_hu_mus_False|58_98 (ssRNA)
RNA: GGGAGUUCUACAGUCCGACGAUCUCCUGUUUGGUUAGUUCCAGGGAGCUUCAAAGAUGUGCCAGGGCGUGGGACCUGAGCUAUAGCAUUUUCAUCCAGGAUCAUUUCAGCAAUUCCUUCCUGGUCCACAUCAAUUUCAUCUAUCAACAGAGGAUUGAGCAUCA
B21: chr3:179287964:179287965:+_ENSG00000136518_ENST00000429709|hu_hu|hu_hu_hu_mus_True|88_108 (ssRNA)
RNA: B6 RNA with G27U, U30A, G36A, G48A, U102C, U105C, A114G
B22: chrX:71549400:71549401:+_ENSMUSG00000019087_ENSMUST00000019231|mus_hu|mus_mus_mus_hu_False|8_98 (ssRNA)
RNA: GGGAGUUCUACAGUCCGACGAUCGCAGUAGGAAGAGCAAACCUUUCCAGUCCAGUGCGCUGCAGGGUGGGAAAGCAACAACACGGACACCGUCCCACCCUCAACCCCCCCACUGGCACAGGGUCACAUCUGGGUCAUCAAAGACAACAGAGGAUUGAGCAUCA

These binders were tested against T1, UNK ZnF1-3 (assay: nsRBNS (natural sequence RNA bind-n-seq); RBNS binding buffer (assumed for nsRBNS): 25 mM Tris pH 7.5, 150 mM KCl, 3 mM MgCl2, 0.01% Triton X-100, 500 ug/ml BSA, 20 U/ml SUPERase-In, 4 C; UNK is unkempt and MSI1 is Musashi-1; names of the RNAs are library labels; protein concentration not given here; high values mean tight binding).

Binder	binding signal [enrichment R]
B1	2.28
B2	1
B3	1.13
B4	1.29
B5	1.25
B6	0.581
B7	1.04
B8	0.701
B9	0.678
B10	0.541
B11	0.675
B12	0.741
B13	1.06
B14	2.11
B15	0.852
B16	2.55
B17	1.05
B18	1.71
B19	0.52
B20	0.829
B21	0.786
B22	0.928
